The text below walks through data of PubChem BioAssay (NCATS).

Inconclusive results are not listed. Active and inactive are the calls of the source. Unless noted, calls follow the shape of the dose curve; as a rule, active = well fitted curve in the direction sought with a large enough effect; inconclusive = small, poorly fitted or top-dose-only effect, or another doubt; inactive = no such curve, though single readings can be large; an effect the other way counts as inactive or inconclusive.

The target in assay [1] is Arylsulfatase A (Homo sapiens) (UniProt P15289). The assay can be described thus: qHTS screen for enhancers of Arylsulfatase A (ASA1): LOPAC Validation Assay (AID 720538). The conditions noted are these: outcome: dose series up to 57.5 µM. A digest of the protocol: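 Enhancer assay in patient-derived MLD fibroblasts carrying ASA-I179S: 48 h compound exposure at 37 C, then 14 h room-temperature pNCS turnover (0.5 mM final) in lysis buffer. Read by fluorescence at 525/598 nm after NaOH stop.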
A general note: qHTS replaces the single test concentration by a dilution series.

Assay [2] in a line: qHTS for compounds that reverse cellular toxicity of Amyloid beta (A-beta) peptide in yeast: LOPAC Validation Assay (AID 720559). Put shortly: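 Rescue of A-beta toxicity was scored as yeast growth by 600 nm absorbance after 48 hr at 30 C with compound. Normalization used DMSO (negative) and equimolar ferric chloride plus clioquinol (positive).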
Assay [3] in a line: qHTS for Activators of Parkin Expression: LOPAC Validation Assay (NLuc Reporter) (AID 720572). A digest of the protocol:
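Neuronal line stably carrying a FLuc/NLuc coincidence reporter under the Parkin promoter, seeded 24 h, then dosed in 7-point series for 24 h at 37 C. NLuc luminescence read after FLuc; normalized to DMSO and positive control (100%).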

Assay [4] is described as follows: qHTS for Activators of Parkin Expression: LOPAC Validation Assay (FLuc Reporter) (AID 720573). Put shortly: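 FLuc signal from Parkin-promoter coincidence reporter neuronal cells, normalized to DMSO and positive control (100%). Cells (1,500/well) pre-incubated 24 h, then exposed to LOPAC compounds in 7-point dose response for 24 h at 37 C, 5% CO2.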
Assay [5] deals with Hexokinase-4 (Homo sapiens) + Glucokinase regulatory protein (Homo sapiens) (UniProt P35557+Q14397). The assay can be described thus: qHTS assay for inhibitors of recombinant human GCK-GKRP interaction: Diaphorase-coupled assay (AID 743205). Put shortly:
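A kinetic fluorescence read (Ex 525/Em 590 nm, every minute for 30 minutes) tracked resorufin from a G6PDH-diaphorase coupled GCK reaction. It contained 10 nM GST-GCK, 10 nM FLAG-GKRP, 5 mM glucose, 0.4 mM ATP in Hepes pH 7.6. Normalized to with/without-enzyme DMSO controls.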

The target of assay [6] is Nuclear receptor ROR-gamma (Homo sapiens) (UniProt P51449). Nature of the assay: qHTS assay for small molecule antagonists of the retinoid-related orphan receptor gamma (ROR-gamma) signaling pathway (AID 651802). Also: nearly all actives have a fitted effect of over 60% in size. Also: potency is read from the fitted curve at half-maximal effect. A digest of the protocol: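 Antagonism is scored as a fall in luminescence from a RORE-luciferase reporter in CHO cells expressing ROR under a TET-inducible promoter, measured 16hr after doxycycline induction in the presence of compound.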

Assay [7] is described as follows: qHTS assay for small molecule agonists of the antioxidant response element (ARE) signaling pathway measured by Nrf2-dependant transcriptional activity (AID 720636; active = well fitted curve in the direction sought with a large enough effect in the repeat runs; an effect the other way counts as inactive or inconclusive; also: potency is read from the fitted curve at half-maximal effect). A digest of the protocol:
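In HepG2 cells engineered with an Nrf2-responsive luciferase gene, ARE induction was quantified as luminescence after 16 hr compound treatment at 37 C.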

Assay [8] in a line: qHTS assay for small molecule antagonists of the retinoid-related orphan receptor gamma (ROR-gamma) signaling pathway - cell viability counter screen (AID 720652; active = well fitted curve in the direction sought with a large enough effect in the repeat runs; an effect the other way counts as inactive or inconclusive;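 also: compound exposure lasted 16 hr before ATP read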; also: potency is read from the fitted curve at half-maximal effect). A digest of the protocol:
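Cytotoxicity is quantified via intracellular ATP (CellTiter-Glo luminescence) in doxycycline-induced CHO ROR response element-luciferase reporter cells treated with compound for 16 hr at 37 C, 5% CO2.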

Assay [9] has as its target Tyrosine-protein kinase Yes (Homo sapiens) (UniProt P07947). The assay can be described thus: qHTS for small molecule inhibitors of Yes1 kinase: Primary Screen (AID 686947). Also: nearly all actives have a fitted effect of over 60% in size. A digest of the protocol: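 ADP-Glo luminescence readout; final 4 nM Yes1, 0.1 mM ATP, 0.3 mg/mL poly(E4Y), Tris pH 7.5, MgCl2, DTT, Brij-35. 20 min compound preincubation, 60 min reaction at RT. Normalized to DMSO wells with and without enzyme.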

Assay [10] is described as follows: qHTS for small molecule inhibitors of Yes1 kinase: Counter Assay (AID 686950).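 Also: no kinase present so only ADP-Glo detection of a fixed ADP amount is tested; luminescence from ADP-Glo reporting ADP in a fixed ATP and ADP mixture; series mostly up to about 77 µM.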 A digest of the protocol:
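Enzyme-free ADP-Glo interference check: compounds were preincubated 20 min in buffer, then an ATP/ADP mix (0.08 mM ATP, 0.02 mM ADP final) was added for 60 min at room temperature before two-step ADP-Glo luminescence detection.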

Chain of Tyrosine-protein kinase Yes (Homo sapiens) (P07947 whole entry, looked up): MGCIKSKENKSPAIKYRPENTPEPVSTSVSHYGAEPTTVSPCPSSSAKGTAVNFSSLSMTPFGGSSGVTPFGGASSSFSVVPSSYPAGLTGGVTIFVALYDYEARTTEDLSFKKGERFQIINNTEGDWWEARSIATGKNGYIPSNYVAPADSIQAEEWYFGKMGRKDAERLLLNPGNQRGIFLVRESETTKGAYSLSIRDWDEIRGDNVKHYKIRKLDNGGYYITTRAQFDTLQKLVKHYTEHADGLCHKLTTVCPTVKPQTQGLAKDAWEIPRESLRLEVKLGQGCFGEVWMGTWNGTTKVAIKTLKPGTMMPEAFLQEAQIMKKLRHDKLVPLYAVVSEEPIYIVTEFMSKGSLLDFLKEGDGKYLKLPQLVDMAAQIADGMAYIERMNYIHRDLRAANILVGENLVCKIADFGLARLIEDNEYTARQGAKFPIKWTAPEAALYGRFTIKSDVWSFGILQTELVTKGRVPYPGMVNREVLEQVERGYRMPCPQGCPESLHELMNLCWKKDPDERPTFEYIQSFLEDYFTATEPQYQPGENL
Chain of Arylsulfatase A (Homo sapiens) (P15289 whole entry, looked up): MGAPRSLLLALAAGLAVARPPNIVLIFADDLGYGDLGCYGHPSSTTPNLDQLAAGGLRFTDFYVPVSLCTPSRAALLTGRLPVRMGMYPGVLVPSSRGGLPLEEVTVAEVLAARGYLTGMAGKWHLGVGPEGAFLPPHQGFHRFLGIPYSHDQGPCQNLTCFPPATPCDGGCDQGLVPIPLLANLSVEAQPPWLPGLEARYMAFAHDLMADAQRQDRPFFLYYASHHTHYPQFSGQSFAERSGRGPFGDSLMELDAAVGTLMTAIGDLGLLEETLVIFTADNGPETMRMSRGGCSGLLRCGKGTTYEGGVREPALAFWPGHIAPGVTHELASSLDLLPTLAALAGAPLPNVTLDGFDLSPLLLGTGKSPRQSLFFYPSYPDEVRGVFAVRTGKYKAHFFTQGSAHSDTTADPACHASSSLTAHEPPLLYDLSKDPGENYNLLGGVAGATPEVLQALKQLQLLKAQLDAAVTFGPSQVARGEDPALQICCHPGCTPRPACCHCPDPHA
Chain of Hexokinase-4 (Homo sapiens) + Glucokinase regulatory protein (Homo sapiens) (P35557 whole entry, looked up): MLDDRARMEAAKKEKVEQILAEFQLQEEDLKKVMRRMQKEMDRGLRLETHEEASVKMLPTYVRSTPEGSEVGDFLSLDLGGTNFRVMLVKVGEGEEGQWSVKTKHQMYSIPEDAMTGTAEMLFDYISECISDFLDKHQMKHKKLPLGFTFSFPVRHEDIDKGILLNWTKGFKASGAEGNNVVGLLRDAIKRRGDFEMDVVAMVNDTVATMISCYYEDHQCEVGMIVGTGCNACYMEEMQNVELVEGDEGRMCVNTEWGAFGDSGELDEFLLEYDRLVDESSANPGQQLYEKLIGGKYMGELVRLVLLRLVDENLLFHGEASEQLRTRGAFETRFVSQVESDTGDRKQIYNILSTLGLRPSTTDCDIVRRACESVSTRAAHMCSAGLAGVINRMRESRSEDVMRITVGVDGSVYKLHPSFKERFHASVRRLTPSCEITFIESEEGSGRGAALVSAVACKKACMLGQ
Chain of Hexokinase-4 (Homo sapiens) + Glucokinase regulatory protein (Homo sapiens) (Q14397 whole entry, looked up): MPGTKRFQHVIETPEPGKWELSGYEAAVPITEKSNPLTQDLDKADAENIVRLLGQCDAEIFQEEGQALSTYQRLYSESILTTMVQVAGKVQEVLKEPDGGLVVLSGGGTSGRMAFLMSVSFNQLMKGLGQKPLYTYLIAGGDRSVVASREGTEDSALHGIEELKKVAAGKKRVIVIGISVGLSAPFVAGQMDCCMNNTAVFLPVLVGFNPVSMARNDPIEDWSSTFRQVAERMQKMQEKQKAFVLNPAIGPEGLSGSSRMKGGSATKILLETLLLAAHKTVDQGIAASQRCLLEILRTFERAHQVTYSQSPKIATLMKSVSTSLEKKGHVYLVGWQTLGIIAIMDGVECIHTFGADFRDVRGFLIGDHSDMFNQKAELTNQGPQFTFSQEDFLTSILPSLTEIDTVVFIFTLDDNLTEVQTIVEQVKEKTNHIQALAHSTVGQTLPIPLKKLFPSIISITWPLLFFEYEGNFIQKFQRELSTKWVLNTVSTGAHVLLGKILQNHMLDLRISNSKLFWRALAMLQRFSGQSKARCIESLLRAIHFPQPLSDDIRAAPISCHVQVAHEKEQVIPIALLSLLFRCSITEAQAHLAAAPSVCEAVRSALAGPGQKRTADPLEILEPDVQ
Chain of Nuclear receptor ROR-gamma (Homo sapiens) (P51449 whole entry, looked up): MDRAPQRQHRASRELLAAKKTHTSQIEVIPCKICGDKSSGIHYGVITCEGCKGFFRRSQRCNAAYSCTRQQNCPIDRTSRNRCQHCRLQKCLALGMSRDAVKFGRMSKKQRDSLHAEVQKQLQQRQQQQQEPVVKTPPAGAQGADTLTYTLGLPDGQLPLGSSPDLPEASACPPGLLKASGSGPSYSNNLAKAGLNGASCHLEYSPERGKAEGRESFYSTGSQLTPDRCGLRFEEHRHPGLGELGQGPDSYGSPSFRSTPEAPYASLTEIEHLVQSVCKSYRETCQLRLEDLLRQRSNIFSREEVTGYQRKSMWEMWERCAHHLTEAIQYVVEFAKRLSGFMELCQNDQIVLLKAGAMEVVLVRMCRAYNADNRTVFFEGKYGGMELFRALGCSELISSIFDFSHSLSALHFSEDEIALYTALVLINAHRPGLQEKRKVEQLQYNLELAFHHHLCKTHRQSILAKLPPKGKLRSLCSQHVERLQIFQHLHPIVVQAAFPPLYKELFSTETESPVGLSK

With `CNCCC=C1c2ccccc2CCc2ccccc21`, the outcome in assay [1], in assay [2], in assay [3], in [4] and in assay [5] was inactive.

Turning to `Oc1c(Cl)cc(Cl)cc1Sc1cc(Cl)cc(Cl)c1O`, the Potency in [6] was 4.73 µM (active). Also, the Potency entry in assay [7] and in assay [8] was “inactive” in each case.

`COC(=O)[C@H]1[C@H]2C[C@H]3c4[nH]c5ccccc5c4CCN3C[C@H]2CC[C@@H]1O`: the outcome in assay [1], in assay [2], in assay [3], in [4] and in [5] was inactive.

Turning to `COc1cc2c(cc1O)CC[C@@H]1[C@@H]2CC[C@]2(C)[C@@H](O)CC[C@@H]12`, the compound was classed as inactive in [9], in assay [10], in assay [1], in assay [2], in [3] and in assay [4]. Moreover, in assay [5], the result was inactive.

In the case of `CC1(C)CCC(NC(=O)[C@@H](N)CCC(=O)O)CC1`, the result in assay [1], in assay [2], in assay [3], in [4] and in assay [5] was inactive.

Regarding `C[C@@H]1C(=O)NC2=Nc3cccc(Cl)c3CN21`, the result in [1], in [2], in assay [3], in [4] and in assay [5] was inactive.

For the compound `CC(O)C(=O)O` (configuration not stated), the Potency result in assay [6], in assay [7] and in assay [8] was “inactive” each time.

With `CC(=O)O[C@]1(C(C)=O)CC[C@H]2[C@@H]3C[C@H](C)C4=CC(=O)CC[C@]4(C)[C@H]3CC[C@@]21C`, the Potency in assay [6] is 16.8 µM (active). The Potency entry in assay [7] and in assay [8] was “inactive” throughout.

As to `N[C@@H](Cc1cnc[nH]1)C(=O)O`, the result in assay [1], in [2], in assay [3], in [4] and in [5] was inactive.

Take `Nc1ccc(C(=O)O)cc1`: the Potency entry in [6], in [7] and in [8] was “inactive” each time.

For the compound `Nc1cc(Cl)c(NC2=NCCN2)c(Cl)c1`, the outcome in assay [1], in assay [2], in assay [3], in [4] and in [5] was inactive.

Take `Nc1ccn([C@@H]2O[C@H](CO)[C@@H](O)C2(F)F)c(=O)n1`: the compound was called inactive in assay [9] and in assay [10].

Take `Oc1c(I)cc(Cl)c2cccnc12`: the Potency in assay [6] is 23.7 µM (active); in [7] it was 5.96 µM (active).

For `C=CCc1ccc(O)c(OC)c1`, the Potency result in [6], in assay [7] and in [8] was “inactive” in each case.

As for `O=C1OC(c2ccc(O)cc2)(c2ccc(O)cc2)c2ccccc21`, the Potency in assay [6] is 66.8 µM (active). The Potency result in assay [7] and in assay [8] was “inactive” throughout.

With `COc1cccc2c1C(=O)c1c(O)c3c(c(O)c1C2=O)C[C@@](O)(C(=O)CO)C[C@@H]3O[C@H]1C[C@H](N)[C@H](O)[C@H](C)O1`, the compound was classed as inactive in assay [9] and in [10]. For the same compound, the Potency result in [7] is “inactive”. Besides, in assay [8], the Potency was 23.7 µM (active).

For `NC(=NCCCCCCN=C(N)/N=C(\N)Nc1ccc(Cl)cc1)/N=C(\N)Nc1ccc(Cl)cc1`, the figures for the Potency in assay [6] and in assay [8] were 26.6 µM (active) and 42.2 µM (active), respectively. Moreover, the Potency entry in assay [7] was “inactive”.

Take `COC1=CC(=O)C[C@@H](C)[C@]12Oc1c(Cl)c(OC)cc(OC)c1C2=O`: the Potency entry in assay [7] and in assay [8] was “inactive” throughout.

In the case of `Oc1ccc(Cl)cc1Sc1cc(Cl)ccc1O`, in assay [8], the Potency result is “inactive”.

On to `O=C1CCC(c2ccc(-n3ccnc3)cc2)=NN1`, for which the outcome in assay [1], in assay [2], in assay [3], in assay [4] and in [5] was inactive.

In the case of `C[N+]1(CCCCC[N+]2(C)CCCC2)CCCC1`, the outcome in assay [1], in assay [2], in assay [3], in assay [4] and in assay [5] was inactive.

On to `CCCCCCc1ccc(O)cc1O`, for which the Potency result in assay [7] is “inactive”.

Take `O=C(O)c1cc2cc(Cc3cccnc3)ccc2o1`: the result in assay [1], in assay [2], in [3], in assay [4] and in assay [5] was inactive.

Take `CC(=O)O[C@H]1C[C@@H]2CC[C@@H]3[C@H](CC[C@@]4(C)[C@H]3C[C@H]([N+]3(C)CCCCC3)[C@@H]4OC(C)=O)[C@@]2(C)C[C@@H]1[N+]1(C)CCCCC1`: the compound was classed as inactive in assay [2], in [3], in [4] and in [5].

Take `CNCCC(Oc1ccccc1C)c1ccccc1` (configuration not stated): the outcome in [1], in assay [2], in [3], in [4] and in assay [5] was inactive.

Regarding `CC/C(=C(/CC)c1ccc(O)cc1)c1ccc(O)cc1`, in [7], the Potency entry is “inactive”.

Consider `CC(C)C[C@H]1C(=O)N2CCC[C@H]2[C@]2(O)O[C@](NC(=O)[C@@H]3C=C4c5cccc6[nH]c(Br)c(c56)C[C@H]4N(C)C3)(C(C)C)C(=O)N12`, for which the outcome in assay [1], in assay [2], in [3], in assay [4] and in assay [5] was inactive.

For the compound `COc1cc(NS(C)(=O)=O)ccc1Nc1c2ccccc2nc2ccccc12`, the result in assay [1], in assay [2], in [3], in assay [4] and in assay [5] was inactive.

As to `CC(C)(Oc1ccc(Cl)cc1)C(=O)O`, the Potency entry in [7] is “inactive”.

Consider `C1CCc2nnnn2CC1`, for which the call in assay [2], in [3], in assay [4] and in [5] was inactive.

For `CC[C@H](C)C(=O)O[C@H]1CCC=C2C=C[C@H](C)[C@H](CC[C@@H]3C[C@@H](O)CC(=O)O3)[C@H]21`, the result in assay [1], in assay [2] and in assay [5] was inactive.

As for `CCCC1O[C@@H]2C[C@H]3[C@@H]4CCC5=CC(=O)C=C[C@]5(C)[C@H]4[C@@H](O)C[C@]3(C)[C@]2(C(=O)CO)O1` (some centres not stated), the result in assay [1], in assay [2], in assay [3], in [4] and in assay [5] was inactive.

On to `CCC(NC(C)C)C(O)c1ccc(O)c(O)c1` (configuration not stated), for which the outcome in assay [2], in assay [3], in [4] and in assay [5] was inactive.
